Laboratory results reported in PubChem BioAssay (NCATS).
A number with no mark means an inactive call. Results filed as inconclusive are left out. Active and inactive are the calls of the source. Unless noted, calls come from the whole dose curve; as a rule, active = well fitted curve in either direction with a large enough effect (not every such curve was filed as active); inconclusive = small, poorly fitted or top-dose-only effect, or another doubt; inactive = flat fitted curve, though single readings scatter.

Assays:
[1] = target: Lysosomal acid glucosylceramidase (Homo sapiens) (UniProt P04062); test: Glucocerebrosidase-p2 (AID 348; in the data active = potency below about 10 µM; note: potency is the fitted concentration of half-maximal effect); conditions: purified GBA, blue fluorogenic substrate, 40 min
Method in brief: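 Compounds titrated from 0.6 nM upwards against 0.2 nM enzyme in pH 5.9 citric acid/KH2PO4, taurocholate, tween-20; blue fluorogenic substrate 80 uM, 40 min room temperature, stopped and read Ex 365/Em 440 for AC50.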

[2] = AP1 Signaling Pathway (AID 357); conditions: ME-180 AP-1-bla reporter, EGF-induced, beta-lactamase ratio, 5 h; at 7.69 µM (top of the series) unless noted;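 note: ME-180 reporter cells stimulated with EGF at its EC50 level; % is set by controls: 0 for no effect and ±100 for the full control effect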
Method in brief: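 Titration-series screen for positive or negative modulators of EC50 EGF-induced signaling in ME-180 cells carrying an AP-1-driven beta-lactamase reporter. After 5 hours at 37 degrees Celsius, CCF4 460nm/530nm emission ratio gave %Activity; AC50 values derived.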

[3] = target: Cytochrome P450 1A2 (Homo sapiens) (UniProt P05177); test: p450-cyp1a2 (AID 410; calls by dose curve; note: potency is the fitted concentration of half-maximal effect;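 for activity change, negative = inhibition: -100% = full effect of reference inhibitor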); conditions: recombinant CYP1A2, luciferin-ME demethylation, luminescence; series mostly up to 11.4 µM
Method in brief: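 Inhibition was calculated relative to 57 uM furafylline (full inhibition). The reaction used human CYP1A2 at 20nM with Luciferin-ME at its Km, 100uM, driven by an NADPH-regenerating system for 60 min at room temperature.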

[4] = Stat Signaling Pathway (AID 446); conditions: ME-180 SIE beta-lactamase reporter, IL-6 stimulated, 5 h; at 7.69 µM (top of the series) unless noted;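 note: ME-180 cervical cancer cells given 40 pM IL-6 alongside compound; SIE-controlled beta-lactamase reporter measured as 460/530 nm FRET emission ratio; % is set by controls: 0 for no effect and ±100 for the full control effect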
Method in brief: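 ME-180 SIE-bla cells; overnight plating; cpd + IL-6 40 pM, 5 h, 37 C; LiveBLAzer 2.5 h RT; 460/530 nm emission ratio. Normalized to 300 pM IL-6 and 125 nM JAK inhibitor controls.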

[5] = target: Glucocorticoid receptor (Homo sapiens) (UniProt P04150); test: GR-GFP Redistribution (AID 450;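 active = compounds whose dose series gives a full or clear partial fitted curve of increased nuclear translocation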; note: potency is the fitted concentration of half-maximal effect); conditions: U2OS GR-GFP nuclear translocation, laser cytometry, 2 h
[6] = target: Glucocorticoid receptor (Homo sapiens) (UniProt P04150); test: GR-EFC Redistribution (AID 451; calls by dose curve; note: potency is the fitted concentration of half-maximal effect); conditions: CHO-K1 GR-EFC translocation, beta-gal luminescence, 2 h
Method in brief: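 CHO-K1 cells expressing nuclear EA and GR-ED fragments of b-gal; compounds titrated up to 46 uM final, 2 h at 37 C. GR nuclear translocation read as complemented b-gal luminescence after 1 h RT detection.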

[7] = target: Mitogen-activated protein kinase 10 (Mus musculus) (UniProt Q61831); test: JNK3 AlphaScreen Assay (AID 530); conditions: JNK3 lysate, c-Jun phosphorylation; series mostly up to 11.4 µM;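 note: kinase came from lysate of stimulated human HepG2 cells; signal reports phosphorylation of biotinylated GST-cJun 1-79 at Ser73 with 10 µM ATP; % is set by controls: 0 for no effect and ±100 for the full control effect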
Method in brief: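 qHTS format: compounds tested as titrations against IL-1beta/TNF-alpha-activated HepG2 lysate JNK3 with biotin-GST-cJun substrate and 10 uM ATP at room temperature. Loss of anti-phospho-cJun AlphaScreen signal indicates inhibition.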

[8] = target: 3',5'-cyclic-AMP phosphodiesterase 4B (Homo sapiens) (UniProt Q07343); test: qHTS Assay for Inhibitors of PDE-IV (AID 607; active = well fitted activation curve with a large enough effect in the main read-out, with a control signal flat, not every such curve was filed as active; note: % of control where 0% means no effect); conditions: HEK293 ACTOne CNG channel cells, membrane potential fluorescence; series mostly up to 22.9 µM
Method in brief: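 ACTOne HEK293 cells carry a modified cAMP-gated CNG channel and express endogenous PDE4; plated 1000 cells/well, compounds up to 22.9 uM final. Membrane-potential dye fluorescence (ex 535/em 590) was read; parental cells received 10 uM forskolin + 100 uM RO 20-1724.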

[9] = target: Cytochrome P450 2D6 (Homo sapiens) (UniProt P10635); test: qHTS Assay for Inhibitors and Substrates of Cytochrome P450 2D6 (AID 891; active = well fitted curve in the direction sought with a large enough effect; an effect the other way counts as inactive or inconclusive; note: potency is the fitted concentration of half-maximal effect; nearly all actives have a fitted effect of over 60% in size); conditions: recombinant CYP2D6, luciferin-ME EGE luminescence; series mostly up to 11.4 µM
Method in brief: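 Human CYP2D6 (5 nM) with 30 uM Luciferin-ME EGE (at Km) in 100 mM KPO4, compound preincubated 10 min, then NADPH regeneration system for 60 min at room temperature. Luciferin read by luminescence; normalized to 1.43 uM quinidine.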

[10] = target: Cytochrome P450 3A4 (Homo sapiens) (UniProt P08684); test: qHTS Assay for Activators of Cytochrome P450 3A4 (AID 885; active = well fitted curve in the direction sought with a large enough effect; an effect the other way counts as inactive or inconclusive; note: nearly all actives have a fitted effect of over 65% in size); conditions: recombinant CYP3A4, Luciferin-PPXE luminescence, 60 min; series mostly up to 11.4 µM
Method in brief: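 20nM CYP3A4 + 25uM Luciferin-PPXE (=KM), 200mM KPO4; cpd 10 min RT; NADPH regen, 60 min RT; stop w/ detection buffer, 20 min; luminescence. Normalized to 57 uM ketoconazole.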

[11] = target: Cytochrome P450 2C19 (Homo sapiens) (UniProt P33261); test: qHTS Assay for Inhibitors and Substrates of Cytochrome P450 2C19 (AID 899; active = well fitted curve in the direction sought with a large enough effect; an effect the other way counts as inactive or inconclusive; note: nearly all actives have a fitted effect of over 60% in size; note: potency is the fitted concentration of half-maximal effect; for activity, negative = inhibition: % is set by controls: 0 for no effect and ±100 for the full control effect); conditions: recombinant CYP2C19, luciferin-H EGE luminescence; series mostly up to 11.4 µM
Method in brief: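 Luminescent read-out of luciferin formed from Luciferin-H EGE (10uM, equal to KM). Enzyme 5nM in 50mM KPO4; compound added, 10 min at 37C, then NADPH regenerating system for 60 min at 37C. Full inhibition defined by 57uM ketoconazole.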

[12] = target: Cytochrome P450 3A4 (Homo sapiens) (UniProt P08684); test: qHTS Assay for Inhibitors and Substrates of Cytochrome P450 3A4 (AID 884; active = well fitted curve in the direction sought with a large enough effect; an effect the other way counts as inactive or inconclusive; note: potency is the fitted concentration of half-maximal effect; nearly all actives have a fitted effect of over 50% in size); conditions: recombinant CYP3A4, Luciferin-PPXE luminescence; series mostly up to 57.1 µM
Method in brief: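 20 nM human CYP3A4 with 25 uM Luciferin-PPXE (at KM) in 200 mM KPO4, preincubated 10 min with compound; NADPH regeneration started a 60 min RT reaction. Luciferin detected by luminescence, normalized to 57 uM ketoconazole as full inhibition.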

[13] = qHTS Assay for Identification of Small Molecule Agonists for Hypoxia Response Element Signaling Pathway (AID 914; active = well fitted activation curve with a large enough effect in the signal ratio, with a control signal flat, not every such curve was filed as active; the % refers to the signal ratio; note: % of control where 0% means no effect); conditions: ME-180 (cervical carcinoma) HRE-bla reporter, beta-lactamase ratio, CoCl2, 17 h; activation: hits give high values
Method in brief: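 Compounds in a titration series were added to ME-180 reporter cells alongside an EC50 level of CoCl2. After 17 hours, beta-lactamase activity was read as the 460nm/530nm emission ratio of CCF4, giving AC50 values.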

[14] = target: Cytochrome P450 2C9 (Homo sapiens) (UniProt P11712); test: qHTS Assay for Inhibitors and Substrates of Cytochrome P450 2C9 (AID 883; active = well fitted curve in the direction sought with a large enough effect; an effect the other way counts as inactive or inconclusive; note: potency is the fitted concentration of half-maximal effect; nearly all actives have a fitted effect of over 60% in size); conditions: recombinant CYP2C9, luciferin-H luminescence, 60 min; series mostly up to 11.4 µM
Method in brief: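 10nM CYP2C9 + 100uM Luciferin-H (=KM), 25mM KPO4; cpd 10 min 37C; NADPH regen, 60 min 37C; stop/detect with P450 Glo-Buffer 20 min; luminescence. Norm. to 57uM sulphaphenazole as full inhibition.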

3',5'-cyclic-AMP phosphodiesterase 4B (Homo sapiens), sequence (Q07343 whole entry, looked up): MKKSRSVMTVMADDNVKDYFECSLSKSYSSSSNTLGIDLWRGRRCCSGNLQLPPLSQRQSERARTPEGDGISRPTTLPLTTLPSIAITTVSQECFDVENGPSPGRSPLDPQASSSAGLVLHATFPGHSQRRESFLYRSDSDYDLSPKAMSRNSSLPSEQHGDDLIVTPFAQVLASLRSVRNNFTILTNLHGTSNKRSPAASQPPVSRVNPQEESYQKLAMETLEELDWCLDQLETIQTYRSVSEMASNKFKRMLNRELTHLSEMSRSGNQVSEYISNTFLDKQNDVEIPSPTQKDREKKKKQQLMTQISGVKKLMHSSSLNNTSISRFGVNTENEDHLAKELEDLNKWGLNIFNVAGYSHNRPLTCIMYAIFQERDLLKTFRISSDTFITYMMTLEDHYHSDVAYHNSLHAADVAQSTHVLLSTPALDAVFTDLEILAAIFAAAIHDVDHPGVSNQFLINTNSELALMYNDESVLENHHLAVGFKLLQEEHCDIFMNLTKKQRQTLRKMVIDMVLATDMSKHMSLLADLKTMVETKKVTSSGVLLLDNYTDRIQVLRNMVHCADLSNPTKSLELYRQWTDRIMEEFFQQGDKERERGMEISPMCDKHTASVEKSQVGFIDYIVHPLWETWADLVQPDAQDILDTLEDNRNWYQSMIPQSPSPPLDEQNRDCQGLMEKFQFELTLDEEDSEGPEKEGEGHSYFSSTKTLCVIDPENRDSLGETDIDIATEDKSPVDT
Cytochrome P450 3A4 (Homo sapiens), sequence (P08684 whole entry, looked up): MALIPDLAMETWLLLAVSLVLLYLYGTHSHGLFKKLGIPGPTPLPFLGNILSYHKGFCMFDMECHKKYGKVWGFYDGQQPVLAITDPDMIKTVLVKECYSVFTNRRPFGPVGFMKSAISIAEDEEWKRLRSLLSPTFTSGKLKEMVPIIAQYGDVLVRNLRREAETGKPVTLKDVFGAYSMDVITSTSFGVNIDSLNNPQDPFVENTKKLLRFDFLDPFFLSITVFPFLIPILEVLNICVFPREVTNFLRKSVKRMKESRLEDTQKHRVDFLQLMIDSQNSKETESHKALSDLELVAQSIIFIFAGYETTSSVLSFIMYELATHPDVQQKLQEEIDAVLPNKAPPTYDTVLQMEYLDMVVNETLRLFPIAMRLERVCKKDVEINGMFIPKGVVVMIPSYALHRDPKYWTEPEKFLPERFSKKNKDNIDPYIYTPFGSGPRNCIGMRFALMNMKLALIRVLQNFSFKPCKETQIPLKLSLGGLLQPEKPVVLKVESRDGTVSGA
Glucocorticoid receptor (Homo sapiens), sequence (P04150 whole entry, looked up, the tested form may be a part): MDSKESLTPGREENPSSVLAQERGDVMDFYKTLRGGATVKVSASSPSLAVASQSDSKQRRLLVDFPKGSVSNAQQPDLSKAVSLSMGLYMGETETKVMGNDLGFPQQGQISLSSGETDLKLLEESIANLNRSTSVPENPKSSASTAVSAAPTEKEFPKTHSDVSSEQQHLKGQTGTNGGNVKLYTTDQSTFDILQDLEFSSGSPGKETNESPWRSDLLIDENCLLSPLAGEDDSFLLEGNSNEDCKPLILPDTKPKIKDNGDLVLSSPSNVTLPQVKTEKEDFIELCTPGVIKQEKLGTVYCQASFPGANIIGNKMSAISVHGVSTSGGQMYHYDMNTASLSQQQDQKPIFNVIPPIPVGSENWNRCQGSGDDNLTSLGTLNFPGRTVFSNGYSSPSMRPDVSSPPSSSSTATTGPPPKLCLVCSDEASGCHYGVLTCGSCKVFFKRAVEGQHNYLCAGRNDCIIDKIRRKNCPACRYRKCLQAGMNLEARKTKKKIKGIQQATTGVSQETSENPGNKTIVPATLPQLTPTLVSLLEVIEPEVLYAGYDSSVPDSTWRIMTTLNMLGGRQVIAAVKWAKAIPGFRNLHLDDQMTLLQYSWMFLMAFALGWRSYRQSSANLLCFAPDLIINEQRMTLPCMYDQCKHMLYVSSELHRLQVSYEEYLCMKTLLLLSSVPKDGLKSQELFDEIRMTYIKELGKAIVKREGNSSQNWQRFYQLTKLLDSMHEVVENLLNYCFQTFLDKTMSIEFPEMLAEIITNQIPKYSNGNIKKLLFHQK
Cytochrome P450 2C19 (Homo sapiens), sequence (P33261 whole entry, looked up): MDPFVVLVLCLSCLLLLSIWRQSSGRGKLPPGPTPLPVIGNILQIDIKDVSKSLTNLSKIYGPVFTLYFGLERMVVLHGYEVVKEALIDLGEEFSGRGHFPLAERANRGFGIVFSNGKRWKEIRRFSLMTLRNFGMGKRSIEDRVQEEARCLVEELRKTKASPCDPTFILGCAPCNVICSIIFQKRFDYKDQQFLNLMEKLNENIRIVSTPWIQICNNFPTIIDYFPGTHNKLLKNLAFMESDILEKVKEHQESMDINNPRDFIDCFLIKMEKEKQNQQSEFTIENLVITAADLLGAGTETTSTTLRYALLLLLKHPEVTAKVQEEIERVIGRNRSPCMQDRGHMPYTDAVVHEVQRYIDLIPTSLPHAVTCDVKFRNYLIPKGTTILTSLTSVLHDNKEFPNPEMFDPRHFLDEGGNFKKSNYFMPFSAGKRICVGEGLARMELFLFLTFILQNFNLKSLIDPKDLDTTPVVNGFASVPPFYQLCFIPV
Cytochrome P450 1A2 (Homo sapiens), sequence (P05177 whole entry, looked up): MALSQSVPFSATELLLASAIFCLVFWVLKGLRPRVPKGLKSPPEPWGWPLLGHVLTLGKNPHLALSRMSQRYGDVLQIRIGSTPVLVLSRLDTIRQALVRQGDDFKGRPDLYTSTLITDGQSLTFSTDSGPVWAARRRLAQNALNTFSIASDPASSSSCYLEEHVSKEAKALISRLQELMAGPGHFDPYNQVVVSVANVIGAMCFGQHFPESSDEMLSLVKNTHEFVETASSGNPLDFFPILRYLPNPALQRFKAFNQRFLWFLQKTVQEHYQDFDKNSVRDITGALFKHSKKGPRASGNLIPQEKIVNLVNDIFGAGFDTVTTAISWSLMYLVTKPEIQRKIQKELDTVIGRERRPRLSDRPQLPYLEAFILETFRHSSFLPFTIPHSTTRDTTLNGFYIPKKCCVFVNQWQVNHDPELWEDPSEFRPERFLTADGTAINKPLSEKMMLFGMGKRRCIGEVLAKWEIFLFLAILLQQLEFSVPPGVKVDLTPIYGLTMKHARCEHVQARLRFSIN
Lysosomal acid glucosylceramidase (Homo sapiens), sequence (P04062 whole entry, looked up): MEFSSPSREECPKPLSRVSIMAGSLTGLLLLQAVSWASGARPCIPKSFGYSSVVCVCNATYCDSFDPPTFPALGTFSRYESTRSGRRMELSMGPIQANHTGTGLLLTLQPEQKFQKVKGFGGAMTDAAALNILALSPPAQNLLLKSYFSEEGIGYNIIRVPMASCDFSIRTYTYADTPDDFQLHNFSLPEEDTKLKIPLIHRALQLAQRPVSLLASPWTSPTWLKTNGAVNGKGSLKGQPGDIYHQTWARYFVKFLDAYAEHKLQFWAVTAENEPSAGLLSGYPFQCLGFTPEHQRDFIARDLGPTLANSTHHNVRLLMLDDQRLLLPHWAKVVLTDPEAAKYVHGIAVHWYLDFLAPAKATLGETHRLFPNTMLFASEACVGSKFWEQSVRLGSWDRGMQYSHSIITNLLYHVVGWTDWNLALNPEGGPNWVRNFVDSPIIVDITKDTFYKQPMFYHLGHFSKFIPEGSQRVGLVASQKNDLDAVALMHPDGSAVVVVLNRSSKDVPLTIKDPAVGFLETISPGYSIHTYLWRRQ
Cytochrome P450 2D6 (Homo sapiens), sequence (P10635 whole entry, looked up): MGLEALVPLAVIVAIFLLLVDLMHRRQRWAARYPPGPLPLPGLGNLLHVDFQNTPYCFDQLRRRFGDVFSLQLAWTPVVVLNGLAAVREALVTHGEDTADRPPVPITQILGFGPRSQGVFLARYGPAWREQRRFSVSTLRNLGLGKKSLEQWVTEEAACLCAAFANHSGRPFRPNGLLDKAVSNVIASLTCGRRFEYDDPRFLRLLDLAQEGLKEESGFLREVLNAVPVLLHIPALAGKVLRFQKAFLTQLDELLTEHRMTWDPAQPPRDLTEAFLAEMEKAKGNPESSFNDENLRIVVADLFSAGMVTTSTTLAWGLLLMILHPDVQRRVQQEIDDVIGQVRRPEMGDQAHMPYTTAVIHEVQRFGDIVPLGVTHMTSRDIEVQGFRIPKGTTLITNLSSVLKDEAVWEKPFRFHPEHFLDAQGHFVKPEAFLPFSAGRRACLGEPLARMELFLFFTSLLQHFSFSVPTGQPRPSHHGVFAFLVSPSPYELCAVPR
Cytochrome P450 2C9 (Homo sapiens), sequence (P11712 whole entry, looked up): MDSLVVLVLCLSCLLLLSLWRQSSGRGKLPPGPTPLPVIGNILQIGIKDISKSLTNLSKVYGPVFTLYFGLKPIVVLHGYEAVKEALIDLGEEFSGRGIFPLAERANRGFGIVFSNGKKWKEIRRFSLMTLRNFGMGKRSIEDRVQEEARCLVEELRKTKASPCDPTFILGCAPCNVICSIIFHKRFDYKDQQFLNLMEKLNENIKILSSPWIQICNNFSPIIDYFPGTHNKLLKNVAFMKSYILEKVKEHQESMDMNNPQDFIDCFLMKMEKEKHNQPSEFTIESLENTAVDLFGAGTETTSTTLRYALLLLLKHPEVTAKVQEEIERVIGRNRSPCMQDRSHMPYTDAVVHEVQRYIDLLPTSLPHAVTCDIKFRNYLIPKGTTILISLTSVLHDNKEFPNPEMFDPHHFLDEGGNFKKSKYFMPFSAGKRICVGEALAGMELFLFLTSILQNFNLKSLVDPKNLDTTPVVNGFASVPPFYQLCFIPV

SMILES | Potency [1] | activity change, negative = inhibition [2] [%] | activity change, negative = inhibition [3] | activity, negative = inhibition [4] [%] | Potency [5] | Potency [6] [µM] | Potency [7] | Potency [8] | Potency [9] | Potency [10] | Potency [3] | Potency [11] | Potency [12] | activation [13] [%] | Potency [14]
Clc1ccc2c(NCCNC3CCCCC3)ccnc2c1 | > 11.4 µM | 5.59 | -10.2% [at 2.29 µM] | 3.49 | > 46 µM | > 9.22 | inactive | inactive | 3.16 µM (active) | – | – | – | – | – | –
c1ccc2c[n+](Cc3ccnc4ccccc34)ccc2c1 | 8.58 µM (active) | 12.4 | -21.8% [at 2.29 µM] | -6.6 | > 46 µM | > 9.22 | inactive | inactive | 3.16 µM (active) | inactive | – | – | – | – | –
O=C(O)c1ccccc1N[C@H](c1ccccc1)c1ccc2cccnc2c1O | > 11.4 µM | 0.796 | – | -21.5 | > 46 µM | > 9.22 | inactive | inactive | – | – | 1.58 µM (active) | 3.98 µM (active) | – | – | –
CN(C)CCCc1c2ccccc2nc2ccc(Cl)cc12 | > 11.4 µM | 14.2 | – | 18.2 | > 46 µM | > 9.22 | inactive | inactive | 1.58 µM (active) | – | 3.98 µM (active) | – | – | – | –
COc1ccccc1-c1ccc2ncnc(NCc3cccnc3)c2c1 | > 11.4 µM | -18.5 | – | -19.8 | > 46 µM | > 46 | inactive | inactive | 7.94 µM (active) | inactive | 0.794 µM (active) | 0.0079 µM (active) | 0.631 µM (active) | – | –
C[C@@]12C[C@H](O)[C@@H]3[C@H](CCC4=CC(=O)CC[C@]43C)[C@H]1CC[C@@H]2c1csc(N)n1 | > 11.4 µM | 4.13 | -9.8% [at 2.29 µM] | -3.43 | 1.73 µM (active) | > 9.22 | inactive | inactive | – | inactive | – | 3.98 µM (active) | 2.51 µM (active) | – | –
c1ccc2c(c1)-c1ccccc1C2N1CC2CCC(CC2)C1 | > 11.4 µM | 22.5 | – | 17.6 | > 46 µM | > 9.22 | – | inactive | – | – | 0.501 µM (active) | – | – | – | –
C[C@@H]1NCC[C@H](CC(=O)O)[C@H]1CC(=O)O | > 11.4 µM | 8.61 | – | 8.09 | > 46 µM | > 9.22 | inactive | inactive | – | – | inactive | – | – | 3.32 | –
C[C@@]12CC[C@H]3[C@H](CC=C4C[C@@H](O)CC[C@@]43C)[C@@H]1CC[C@@H]2N(CCO)CCO | > 11.4 µM | -4.05 | – | 18.7 | > 46 µM | > 9.22 | inactive | inactive | – | – | inactive | – | – | 9.1 | –
C[C@H](NC(=O)c1ccc(Cl)c(Cl)c1)c1ccc(-c2ccccc2)cc1 | > 11.4 µM | -14.7 | – | -12.5 | > 46 µM | > 9.22 | inactive | inactive | – | – | 0.631 µM (active) | 1.26 µM (active) | – | – | –
O=C(O)[C@@H]1[C@H](C(=O)O)[C@H]2C(=O)C=C[C@H]1N2Cc1ccccc1 | > 11.4 µM | -5.73 | -3.9% [at 2.29 µM] | – | > 46 µM | > 9.22 | inactive | inactive | – | – | – | – | – | – | –
CC1CCN(CC(=O)N2c3ccccc3Sc3cc4ccccc4cc32)CC1 | > 11.4 µM | 28.3 | – | 9.28 | > 46 µM | > 9.22 | inactive | – | 3.98 µM (active) | inactive | 3.98 µM (active) | 3.16 µM (active) | 3.98 µM (active) | – | –
O[C@H](C[C@@H]1CCCCN1)c1ccc2c(c1)oc1ccccc12 | > 11.4 µM | 6.24 | -10.4% [at 2.29 µM] | 4 | > 46 µM | > 9.22 | – | inactive | – | – | – | – | – | -0.884 | –
Clc1ccc2c(NC3CCC(N4CCCCC4)CC3)ccnc2c1 (configuration not stated) | > 11.4 µM | -12.3 | -15.7% [at 2.29 µM] | 3.71 | > 46 µM | > 9.22 | – | inactive | – | – | – | inactive | – | – | –
N#CC(C#N)=NNc1ccc2cn[nH]c2c1 | > 11.4 µM | 1.21 | – | -12 | > 46 µM | > 9.22 | inactive | – | – | inactive | 1.26 µM (active) | – | – | – | 2.51 µM (active)
